Assay results as given in PubChem BioAssay (EPA / NIEHS).
Inconclusive results are not listed. Calls of active or inactive are those of the source. Rule for the calls, unless noted: active = hit-call score of the fitted dose curve at least 0.9, where 1 is the maximum; inactive = score below 0.9.

Key:
[1] = target: Retinoic acid receptor alpha (Homo sapiens) (UniProt P10276); test: ATG_DR5_RAR_CIS: Attagene CIS-FACTORIAL HepG2 Assay for human Retinoic Acid Receptor Alpha (RARE), DR5 submotif (AID 2282934); settings: HepG2 Attagene cis-factorial RARE DR5 reporter, mRNA; actives raise or lower the signal
Method in brief: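 HepG2, transient cis-reporter transfection, 24 h exposure. mRNA readout: RT-PCR, FAM label, HpaI cut, capillary electrophoresis. DMSO baseline, gain/loss fitting.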

[2] = ATG_EGR_CIS: Attagene CIS-FACTORIAL HepG2 Assay for human Early Growth Response 1 (EGR1) (AID 2282938); settings: HepG2 Attagene CIS-FACTORIAL EGR reporter mRNA; actives raise or lower the signal
Method in brief: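 Endpoint derived by bidirectional fitting versus DMSO vehicle. Method: cis-promoter reporter units transfected into HepG2, 24 h dosing, RNA isolation, RT-PCR with 6-FAM primer extension and HpaI digestion, then capillary electrophoresis fluorescence detection.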

[3] = target: Hypoxia-inducible factor 1-alpha (Homo sapiens) (UniProt Q16665); test: ATG_HIF1a_CIS: Attagene CIS-FACTORIAL HepG2 Assay for human Hypoxia Inducible Factor 1 (HIF1A) (AID 2282951); settings: HepG2 Attagene cis-factorial HIF1a reporter transcription; actives raise or lower the signal
Method in brief: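 Dosed 24 h, transfected HepG2 cells yielded total RNA whose reporter transcripts were RT-PCR-amplified and sized by capillary electrophoresis using fluorescent labelling; DMSO defined baseline, with gain and loss of signal both fitted.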

[4] = ATG_RORE_CIS: Attagene CIS-FACTORIAL HepG2 Assay for human RAR-related Orphan Receptor Element (RORE) (AID 2282959); settings: HepG2 Attagene cis-factorial RORE reporter, mRNA; actives raise or lower the signal
Method in brief: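 Transiently transfected HepG2 reporter cells were treated 24 h. Reporter transcripts were detected by RT-PCR and capillary electrophoresis, with bidirectional fitting against DMSO.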

[5] = ATG_TA_CIS: Attagene CIS-FACTORIAL HepG2 Assay for human TA Basal Promoter (AID 2282964); settings: HepG2 Attagene CIS-factorial TA basal promoter reporter; actives raise or lower the signal
Method in brief: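 Read-out: fluorescent reporter-transcript fragments resolved by capillary electrophoresis after RT-PCR and HpaI digestion. Source: HepG2 cells carrying transiently transfected multi-reporter cis constructs, treated 24 h. Endpoint fitted bidirectionally relative to DMSO.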

[6] = target: X-box-binding protein 1 (Homo sapiens) (UniProt P17861); test: ATG_Xbp1_CIS: Attagene CIS-FACTORIAL HepG2 Assay for human X-box Binding Protein 1 (XBP1) (AID 2282972); settings: HepG2 XBP1 cis-element reporter, Attagene multiplex; actives raise or lower the signal
Method in brief: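 HepG2 cells transiently transfected with cis-regulated multiple reporter transcription units; endogenous transcription factor activity measured 24 hours after chemical dosing. Reporter mRNA quantified by RT-PCR, 6-FAM primer extension, HpaI digestion and capillary electrophoresis; bidirectional fitting versus DMSO.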

[7] = target: Hepatocyte nuclear factor 4-alpha (Homo sapiens) (UniProt P41235); test: ATG_HNF4a_TRANS: Attagene TRANS-FACTORIAL HepG2 Assay for human Hepatocyte Nuclear Factor 4 alpha (HNF4a) (AID 2282982; active = hit-call score of the fitted dose curve at least 0.9, where 1 is the maximum); settings: HepG2 HNF4a transactivation reporter, mRNA readout
Method in brief: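 Readout is fluorescent reporter-transcript fragments resolved by capillary electrophoresis after RT-PCR from HepG2 cells dosed for 24 h. Cells carried transfected GAL4-UAS reporter constructs measuring exogenous NR-GAL4 chimera activity; DMSO served as baseline.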

[8] = ATG_M_06_TRANS: Attagene TRANS-FACTORIAL HepG2 Assay for M06 Transcription Factor (Internal Marker) (AID 2282983; active = hit-call score of the fitted dose curve at least 0.9, where 1 is the maximum;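 note: reporter transcript level by RT-PCR then capillary electrophoresis fluorescence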); settings: HepG2 Attagene TRANS M06 internal marker reporter
Method in brief: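 After a 24 h chemical treatment of transfected HepG2, RNA underwent DNase I treatment, reverse transcription and reporter-specific PCR; labelled, HpaI-digested products were sized by capillary electrophoresis. Signal increase relative to DMSO defined activity.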

[9] = ATG_M_32_TRANS: Attagene TRANS-FACTORIAL HepG2 Assay for M32 Transcription Factor (Internal Marker) (AID 2282984; active = hit-call score of the fitted dose curve at least 0.9, where 1 is the maximum;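 note: transcript level of a background control reporter unit measured by RT-PCR and capillary electrophoresis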); settings: HepG2 Attagene TRANS M32 internal marker reporter
Method in brief: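 Measures reporter mRNA induction in human HepG2 liver cells after 24 h chemical treatment. Transcripts from transiently transfected GAL4-UAS reporter units are amplified, fluorescently labelled and sized by capillary electrophoresis; gain of signal relative to DMSO.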

[10] = ATG_NRF2_ARE_CIS: Attagene CIS-FACTORIAL HepG2 Assay for human Nuclear Factor Erythroid 2 Related Factor 2 (NFR2) response to Antioxidant Response Elements (ARE) (AID 2282992); settings: HepG2 Attagene ARE/NRF2 reporter, transcription factor activity; actives raise or lower the signal;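 for AC50: reporter mRNA level measured by RT-PCR and capillary electrophoresis fluorescence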
Method in brief: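 HepG2 cells transiently transfected with multiplexed cis-regulated reporter transcription units measure endogenous transcription factor activity. Reporter mRNA at 24 h is quantified by RT-PCR, fluorescent labelling and capillary electrophoresis, with bidirectional fitting relative to DMSO.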

[11] = target: human Peroxisome Proliferator-activated Receptor alpha (PPARa), PPARA (gene 5465) (UniProt Q07869); test: ATG_PPARa_TRANS: Attagene TRANS-FACTORIAL HepG2 Assay for human Peroxisome Proliferator-activated Receptor alpha (PPARa) (AID 2283001; active = hit-call score of the fitted dose curve at least 0.9, where 1 is the maximum;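 for AC50: potency for gain of reporter signal over DMSO so agonist or activator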)
Method in brief: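 Read-out is fluorescence of reporter cDNA fragments resolved by capillary electrophoresis after RT-PCR. Human HepG2 liver cells carried transfected PPARa-Gal4 chimera and GAL4-UAS reporter units, treated 24 h; activity scored as increase over DMSO.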

[12] = target: human Thyroid Receptor alpha (THRa1), THRA (gene 7067) (UniProt P10827); test: ATG_THRa1_TRANS: Attagene TRANS-FACTORIAL HepG2 Assay for human Thyroid Receptor alpha (THRa1) (AID 2283014; active = hit-call score of the fitted dose curve at least 0.9, where 1 is the maximum)
Method in brief: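 Transient HepG2 transfection, NR-Gal4 chimera driving GAL4-UAS reporters; 24 h compound exposure; total RNA, oligo(dT) RT, PCR, fluorescent primer extension, capillary electrophoresis. Upward direction vs DMSO control.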

[13] = ATG_AP_2_CIS: Attagene CIS-FACTORIAL HepG2 Assay for human Activator Protein 2 (AP-2) (AID 2282932); settings: HepG2 AP-2 cis-reporter, Attagene transcription factor profiling; actives raise or lower the signal
Method in brief: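 HepG2, transient MRTU transfection, cis-regulated reporters; 24 h compound exposure; RNA isolated, RT-PCR, 6-FAM labelling, HpaI digest, CE fluorescence. DMSO = negative control/baseline, bidirectional fit.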

[14] = ATG_BRE_CIS: Attagene CIS-FACTORIAL HepG2 Assay for human Bone Morphogenetic Protein (BMP) Response Element (BRE) (AID 2282933); settings: HepG2 BMP response element reporter, Attagene transcription factor profiling; actives raise or lower the signal
Method in brief: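 Transient MRTU transfection of human HepG2 liver cells; 24 h compound treatment; total RNA isolated, reverse-transcribed, PCR-amplified, 6-FAM labelled, HpaI-cut, capillary electrophoresis. DMSO = negative control/baseline, bidirectional fit.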

[15] = ATG_MRE_CIS: Attagene CIS-FACTORIAL HepG2 Assay for human Metal Responsive Element (MRE) (AID 2282954); settings: HepG2 MRE cis-reporter transcription, Attagene multiplex; actives raise or lower the signal
Method in brief: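 Transient MRTU transfection of HepG2 (FuGene 6); 24 h dosing; total RNA → oligo(dT) RT, PCR, 6-FAM primer extension, HpaI cut, CE. Bidirectional fit vs DMSO.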

[16] = ATG_M_19_TRANS: Attagene TRANS-FACTORIAL HepG2 Assay for M19 Transcription Factor (Internal Marker) (AID 2282974; active = hit-call score of the fitted dose curve at least 0.9, where 1 is the maximum); settings: HepG2 Attagene TRANS-FACTORIAL M19 internal marker reporter
Method in brief: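 Using RT-PCR and capillary electrophoresis, reporter mRNA from transiently transfected human HepG2 cells was quantified following 24 h exposure; activity was fitted in the positive direction against DMSO.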

[17] = ATG_PBREM_CIS: Attagene CIS-FACTORIAL HepG2 Assay for human Phenobarbital-responsive Enhancer Module (PBREM) (AID 2282955); settings: HepG2 PBREM cis-reporter, Attagene multiplexed transcription; actives raise or lower the signal
Method in brief: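 Transfected liver-derived HepG2 cells exposed 24 h; PBREM reporter transcript quantified via RT-PCR and capillary electrophoresis, with activity in either direction referenced to DMSO.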

[18] = ATG_NFI_CIS: Attagene CIS-FACTORIAL HepG2 Assay for human Nuclear Factor I (NFI) (AID 2282989); settings: HepG2 cis-regulatory reporter, NFI response element transcription; actives raise or lower the signal
Method in brief: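 Transient MRTU transfection of HepG2 → 24 h chemical dosing → total RNA, oligo(dT) RT → PCR, 6-FAM primer extension, HpaI cut → capillary electrophoresis. Endpoint fitted bidirectionally relative to DMSO.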

[19] = ATG_NF_kB_CIS: Attagene CIS-FACTORIAL HepG2 Assay for human Nuclear Factor Kappa B (NF-kB) (AID 2282991); settings: HepG2 Attagene cis-factorial NF-kB reporter mRNA; actives raise or lower the signal
Method in brief: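 Endpoint from a 52-component multiplexed HepG2 reporter panel: cis-regulated transcription units transiently transfected, 24 h dosing, reporter mRNA quantified by RT-PCR and capillary electrophoresis, scored as increase or decrease against DMSO.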

[20] = target: human Retinoid X Receptor beta (RXRb), RXRB (gene 6257) (UniProt P28702); test: ATG_RXRb_TRANS: Attagene TRANS-FACTORIAL HepG2 Assay for human Retinoid X Receptor beta (RXRb) (AID 2283013; active = hit-call score of the fitted dose curve at least 0.9, where 1 is the maximum)
Method in brief: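 Transfect HepG2 with GAL4-UAS multi-reporter constructs (chimeric NR-Gal4, TRANS format); dose compound 24 h; isolate RNA, RT-PCR, FAM primer extension, HpaI digest; quantify by capillary electrophoresis; positive direction vs DMSO.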

Measured: AC50

Chain of human Thyroid Receptor alpha (THRa1), THRA (gene 7067) (P10827 whole entry, looked up, the tested form may be a part): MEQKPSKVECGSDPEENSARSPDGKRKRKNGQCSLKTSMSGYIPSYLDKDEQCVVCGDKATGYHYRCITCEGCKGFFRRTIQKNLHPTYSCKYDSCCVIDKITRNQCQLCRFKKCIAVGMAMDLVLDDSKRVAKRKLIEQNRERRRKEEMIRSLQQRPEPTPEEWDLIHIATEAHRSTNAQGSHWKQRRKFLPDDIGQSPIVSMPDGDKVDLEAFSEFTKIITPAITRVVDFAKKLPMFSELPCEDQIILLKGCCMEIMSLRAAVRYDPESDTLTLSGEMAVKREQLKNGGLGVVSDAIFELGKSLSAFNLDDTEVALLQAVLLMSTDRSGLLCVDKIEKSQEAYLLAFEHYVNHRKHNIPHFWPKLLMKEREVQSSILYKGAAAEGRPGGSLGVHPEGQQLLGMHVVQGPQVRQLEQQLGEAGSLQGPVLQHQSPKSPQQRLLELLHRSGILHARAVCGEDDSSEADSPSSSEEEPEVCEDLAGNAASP
Chain of Retinoic acid receptor alpha (Homo sapiens) (P10276 whole entry, looked up): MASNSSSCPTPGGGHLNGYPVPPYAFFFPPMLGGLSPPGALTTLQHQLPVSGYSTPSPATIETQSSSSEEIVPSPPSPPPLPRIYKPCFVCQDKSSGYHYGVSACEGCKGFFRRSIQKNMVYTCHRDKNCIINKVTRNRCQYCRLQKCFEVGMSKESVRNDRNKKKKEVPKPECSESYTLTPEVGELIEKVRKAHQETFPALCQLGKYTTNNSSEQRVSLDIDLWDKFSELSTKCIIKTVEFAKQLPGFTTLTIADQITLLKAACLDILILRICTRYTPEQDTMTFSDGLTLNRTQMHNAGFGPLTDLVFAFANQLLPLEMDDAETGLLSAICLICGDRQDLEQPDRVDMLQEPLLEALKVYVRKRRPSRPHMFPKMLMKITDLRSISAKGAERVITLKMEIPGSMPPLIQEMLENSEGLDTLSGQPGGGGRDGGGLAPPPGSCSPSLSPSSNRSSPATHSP
Chain of X-box-binding protein 1 (Homo sapiens) (P17861 whole entry, looked up): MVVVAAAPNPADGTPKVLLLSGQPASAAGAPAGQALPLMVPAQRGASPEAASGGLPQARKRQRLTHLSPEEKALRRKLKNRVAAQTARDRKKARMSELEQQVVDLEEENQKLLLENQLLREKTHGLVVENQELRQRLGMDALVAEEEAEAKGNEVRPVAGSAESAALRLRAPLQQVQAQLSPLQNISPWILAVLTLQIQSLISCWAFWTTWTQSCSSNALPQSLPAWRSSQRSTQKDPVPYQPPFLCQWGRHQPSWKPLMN
Chain of Hypoxia-inducible factor 1-alpha (Homo sapiens) (Q16665 whole entry, looked up): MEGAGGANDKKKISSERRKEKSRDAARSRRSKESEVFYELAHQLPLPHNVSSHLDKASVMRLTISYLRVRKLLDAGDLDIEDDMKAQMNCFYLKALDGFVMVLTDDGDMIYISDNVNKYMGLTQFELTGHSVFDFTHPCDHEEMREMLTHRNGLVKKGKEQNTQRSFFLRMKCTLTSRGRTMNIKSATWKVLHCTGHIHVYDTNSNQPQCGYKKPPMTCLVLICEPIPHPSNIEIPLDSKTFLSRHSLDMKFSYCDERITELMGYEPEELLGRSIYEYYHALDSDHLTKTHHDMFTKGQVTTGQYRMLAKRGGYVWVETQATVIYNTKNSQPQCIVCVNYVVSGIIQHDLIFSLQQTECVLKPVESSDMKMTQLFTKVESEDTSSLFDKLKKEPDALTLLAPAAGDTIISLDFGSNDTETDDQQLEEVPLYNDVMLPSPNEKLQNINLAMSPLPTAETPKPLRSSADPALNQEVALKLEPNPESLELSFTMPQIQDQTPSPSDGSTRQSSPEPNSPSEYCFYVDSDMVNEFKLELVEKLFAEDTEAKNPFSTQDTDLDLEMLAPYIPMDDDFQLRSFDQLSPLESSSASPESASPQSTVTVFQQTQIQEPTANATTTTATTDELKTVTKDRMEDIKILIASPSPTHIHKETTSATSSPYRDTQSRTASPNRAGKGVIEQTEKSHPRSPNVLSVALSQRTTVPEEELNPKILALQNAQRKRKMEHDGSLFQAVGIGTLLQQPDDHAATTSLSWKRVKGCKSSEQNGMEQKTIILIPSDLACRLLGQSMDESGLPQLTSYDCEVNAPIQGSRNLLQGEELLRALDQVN
Chain of Hepatocyte nuclear factor 4-alpha (Homo sapiens) (P41235 whole entry, looked up, the tested form may be a part): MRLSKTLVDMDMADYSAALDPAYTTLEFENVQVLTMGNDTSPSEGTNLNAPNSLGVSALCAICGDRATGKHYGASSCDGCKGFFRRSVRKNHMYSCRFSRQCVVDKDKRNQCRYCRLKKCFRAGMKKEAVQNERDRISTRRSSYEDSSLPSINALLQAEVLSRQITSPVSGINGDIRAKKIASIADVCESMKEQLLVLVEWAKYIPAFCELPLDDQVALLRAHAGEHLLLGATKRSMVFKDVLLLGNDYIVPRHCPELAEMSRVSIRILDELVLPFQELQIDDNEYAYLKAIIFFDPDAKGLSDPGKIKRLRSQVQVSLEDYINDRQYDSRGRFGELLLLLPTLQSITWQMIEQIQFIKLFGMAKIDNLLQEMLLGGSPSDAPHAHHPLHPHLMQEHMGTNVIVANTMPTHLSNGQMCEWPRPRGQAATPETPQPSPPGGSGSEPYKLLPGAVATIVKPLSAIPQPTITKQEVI
Chain of human Retinoid X Receptor beta (RXRb), RXRB (gene 6257) (P28702 whole entry, looked up, the tested form may be a part): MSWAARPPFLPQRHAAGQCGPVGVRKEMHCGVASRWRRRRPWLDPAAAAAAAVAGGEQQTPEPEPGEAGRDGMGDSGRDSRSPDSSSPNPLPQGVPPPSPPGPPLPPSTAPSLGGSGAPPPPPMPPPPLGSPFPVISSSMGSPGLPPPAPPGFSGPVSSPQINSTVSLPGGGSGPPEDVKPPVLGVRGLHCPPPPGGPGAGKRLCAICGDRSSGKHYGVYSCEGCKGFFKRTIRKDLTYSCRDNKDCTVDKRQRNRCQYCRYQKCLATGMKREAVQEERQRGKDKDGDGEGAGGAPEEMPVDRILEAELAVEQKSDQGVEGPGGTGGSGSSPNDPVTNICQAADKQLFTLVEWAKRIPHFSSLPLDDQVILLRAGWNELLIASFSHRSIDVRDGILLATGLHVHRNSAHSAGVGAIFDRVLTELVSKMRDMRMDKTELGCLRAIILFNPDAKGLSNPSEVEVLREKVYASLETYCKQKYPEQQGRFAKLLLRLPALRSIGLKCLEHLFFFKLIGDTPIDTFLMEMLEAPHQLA
Chain of human Peroxisome Proliferator-activated Receptor alpha (PPARa), PPARA (gene 5465) (Q07869 whole entry, looked up, the tested form may be a part): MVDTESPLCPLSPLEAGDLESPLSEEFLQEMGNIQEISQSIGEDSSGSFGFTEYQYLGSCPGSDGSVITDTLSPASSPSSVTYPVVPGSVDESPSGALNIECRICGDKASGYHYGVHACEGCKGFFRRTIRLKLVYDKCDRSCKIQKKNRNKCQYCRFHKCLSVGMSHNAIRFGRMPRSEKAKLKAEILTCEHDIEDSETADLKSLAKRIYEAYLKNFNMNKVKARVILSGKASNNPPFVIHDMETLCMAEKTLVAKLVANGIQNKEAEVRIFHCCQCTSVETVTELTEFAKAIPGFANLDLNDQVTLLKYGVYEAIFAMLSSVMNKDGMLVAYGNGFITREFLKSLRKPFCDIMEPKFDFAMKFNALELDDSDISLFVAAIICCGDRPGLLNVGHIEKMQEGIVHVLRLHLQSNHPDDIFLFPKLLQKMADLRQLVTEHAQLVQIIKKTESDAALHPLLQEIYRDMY

CO[Si](CCCNCCN)(OC)OC
inactive: [1] | [2] | [3] | [4] | [5] | [6] | [7] | [8] | [9] | [10] | [11] | [12]

CC/C=C\CCO
inactive: [13] | [14] | [2] | [3] | [15] | [4] | [5] | [6] | [16] | [7] | [8] | [9] | [10] | [11]

Nc1ccc(S(=O)(=O)Nc2cnc3ccccc3n2)cc1
active: [20] 31.5 µM
inactive: [14] | [2] | [15] | [17] | [4] | [5] | [6] | [7] | [8] | [9] | [18] | [19] | [10] | [12]

CC/C=C\CCCCCO
inactive: [13] | [14] | [2] | [3] | [15] | [17] | [4] | [5] | [7] | [8] | [10] | [11] | [12]

COC(=O)/C=C\C(=O)OC
active: [2] 83.1 µM
inactive: [13] | [1] | [15] | [17] | [4] | [5] | [7] | [8] | [11] | [20] | [12]

CN(C)Cc1cc(C(C)(C)C)c(O)c(C(C)(C)C)c1
active: [10] 37.8 µM | [20] 1.67 µM
inactive: [1] | [2] | [5] | [16] | [9] | [18]

CC(C)(Oc1ccc(Cl)cc1)C(=O)O
inactive: [13] | [2] | [15] | [17] | [4] | [6] | [16] | [7] | [9] | [18] | [10] | [20] | [12]
active: [11] 29.8 µM

NC(=O)c1ccc([N+](=O)[O-])cc1Cl
inactive: [13] | [14] | [1] | [2] | [3] | [15] | [17] | [5] | [6] | [16] | [7] | [8] | [9] | [18] | [19] | [10] | [20] | [12]

O=C(c1ccccc1)c1ccccc1O
active: [18] 156 µM | [20] 75.9 µM
inactive: [14] | [1] | [15] | [17] | [5] | [8] | [9] | [19] | [10] | [11]

Brc1ccc(Oc2ccc(Br)cc2)cc1
active: [14] 86.9 µM | [10] 66.4 µM
inactive: [1] | [2] | [15] | [17] | [4] | [5] | [16] | [9] | [20] | [12]

OCCc1ccccn1
inactive: [13] | [14] | [3] | [17] | [6] | [16] | [7] | [18] | [10]

Clc1ccc(Sc2cc(Cl)c(Cl)cc2Cl)cc1
active: [20] 7.54 µM
inactive: [13] | [14] | [1] | [3] | [17] | [4] | [5] | [7] | [8] | [18] | [10]

c1cc[c]([Bi]([c]2ccccc2)[c]2ccccc2)cc1
inactive: [13] | [14] | [2] | [3] | [15] | [17] | [4] | [5] | [6] | [7] | [8] | [18] | [19]
active: [20] 7.42 µM

CCOC(=O)CC(=O)OCC
inactive: [14] | [1] | [3] | [4] | [5] | [6] | [16] | [7] | [18] | [11] | [12]

CCCC(=O)OC
inactive: [14] | [1] | [2] | [4] | [6] | [8] | [18] | [10] | [11]
